Results filed as inconclusive are left out. Where a call stands in place of a potency, no number is given. Activity calls are given as the source filed them. The call rests on the fitted dose curve; in most records, active means well fitted inhibition curve with a large enough effect; inconclusive means small, poorly fitted or top-dose-only effect; inactive means flat fitted curve, though single readings scatter. Where a SMILES comes first, the peptide text is derived from it. [ ]: non-standard residue; d: D form. ξ: configuration not given here. ξPhe(βξ-Me) = CC(c1ccccc1)C(N)C(=O)O; GABA = NCCCC(=O)O
Experiment: P-glycoprotein substrates identified in KB-8-5-11 adenocarcinoma cell line, qHTS therapeutic library screen (AID 1346987); further: nearly all actives have a fitted effect of over 65% in size
Details: KB-8-5-11 (P-gp overexpressing) viability, CellTiter-Glo, 72 h; series mostly up to 44.5 µM
Procedure, shortened: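 Luminescence from CellTiter-Glo, read 5 min after addition, quantified survival of KB-8-5-11 (P-gp-overexpressing) cells exposed to compounds for 72 h. AC50 was derived from concentration-response curves.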
Potency means the concentration at half of the fitted maximal effect.

Which activity change, negative = cytotoxicity does the source give for `CC1(C)CC[C@]2(CO[C@@H]3O[C@H](CO)[C@@H](O)[C@H](O)[C@H]3O)[C@@H](O)C[C@]3(C)C(=CCC4[C@@]5(C)CC[C@H](O[C@@H]6O[C@H](CO[C@@H]7O[C@H](CO[C@@H]8OC[C@@H](O)[C@H](O)[C@H]8O)[C@@H](O)[C@H](O)[C@H]7O)[C@@H](O)[C@H](O)[C@H]6O)C(C)(C)C5CC[C@]43C)[C@@H]2C1` (some centres undefined) here?
Its activity change, negative = cytotoxicity is 1.76% [at 9.29 µM] (inactive).

With `Cc1cc(C(=O)Nc2cccc(C(=O)Nc3cccc(C(F)(F)F)c3)c2)on1` as the molecule, how does the Potency read?
Its Potency is “inactive”.

For `CC1NC(=O)CCCNC(=O)C(Cc2c[nH]c3ccccc23)NC(=O)C(C)NC(=O)C(C(C)C)NC(=O)C(C(C)c2ccccc2)NC(=O)C(C(C)C)NC1=O` (stereo not drawn) (cyclo([GABA]AV[ξPhe(βξ-Me)]VAW); configuration not given here), which Potency is on record?
Its Potency is “inactive”.

With `CC(=O)N1CCc2ccc(O)c(OC3OC(COC4OCC(O)(CO)C4O)C(O)C(O)C3O)c2C1Cc1ccc(O)cc1` (centres undefined) as the molecule, how does the Potency read?
The Potency was “inactive”.

With `CC(C)[C@@](C)(O)[C@@H]1CN(c2nc(-c3[nH]nc4ncccc34)c(F)cc2Cl)CCN1` as the molecule, how does the Potency read?
Its Potency is 6510 nM (active).

With `C/C1=C\[C@H]2OC(=O)[C@@H](C)[C@@H]2CC/C(C(=O)O)=C/CC1` as the molecule, how does the Potency read?
The Potency was “inactive”.

Which Potency does the source give for `Cc1c(NC(=O)c2cc(C(N)=O)nc3cc(F)ccc23)c(C(F)(F)F)nn1Cc1ccc(C#N)cc1` here?
Its Potency is “inactive”.

For `N#C[C@@H]1C[C@H](F)CN1C(=O)CNC1[C@H]2CN(C(=O)c3ccc(F)cc3)C[C@@H]12` (some centres undefined), which Potency is on record?
The Potency was “inactive”.

With `CN(C)C/C=C/C(=O)Nc1cccc(C(=O)Nc2cccc(Nc3ncc(Cl)c(-c4c[nH]c5ccccc45)n3)c2)c1` as the molecule, how does the Potency read?
Its Potency is 13000 nM (active).

Which Potency does the source give for `C=C(C)C1Cc2cc(C(=O)OC3OC(CO)C(O)C(O)C3O)ccc2O1` (centres undefined) here?
Its Potency is “inactive”.

Which Potency does the source give for `Cc1ncc(CCCN(C)C)cc1Nc1ncc2c(n1)-c1ccc(C(F)(F)F)cc1NC(=S)C2` here?
The Potency was 65.1 nM (active).

For `CC(C)c1nnc(-c2ccc(-c3ccccc3)nc2)n1-c1cccc2nonc12`, which Potency is on record?
The Potency was “inactive”.

For `CNC(=O)c1ccccc1Nc1nc(Nc2ccc3c(c2OC)CCCC(N2CCN(CCO)CC2)C3)ncc1Cl` (centres undefined), which Potency is on record?
Its Potency is 8200 nM (active).

With `C/C1=C\C[C@]2(C)C(=O)C(O)=C([C@H](C)CO)[C@H]2C/C=C(\C)[C@@H](O)CC/C(C)=C/CC1` as the molecule, how does the Potency read?
Its Potency is “inactive”.

For `CC1(C)CC[C@]2(C(=O)O)[C@H](O)C[C@]3(C)C(=CCC4[C@@]5(C)CC[C@H](O[C@@H]6O[C@H](CO[C@@H]7OC[C@H](O)[C@H](O)[C@H]7O[C@@H]7OC[C@@H](O)[C@H](O)[C@H]7O)[C@@H](O)[C@H](O)[C@H]6O[C@@H]6O[C@H](CO)[C@@H](O)[C@H](O)[C@H]6O)C(C)(C)C5CC[C@]43C)[C@@H]2C1` (some centres undefined), which activity change, negative = cytotoxicity is on record?
The activity change, negative = cytotoxicity was 6.47% [at 9.29 µM] (inactive).

With `COc1ccc(CCO[C@@H]2O[C@H](CO[C@@H]3OC[C@H](O)[C@H](O)[C@H]3O)[C@@H](O)[C@H](O)[C@H]2O)cc1` as the molecule, how does the Potency read?
Its Potency is “inactive”.

With `CC1(C)CCCC2(C)C(C(=O)O)=CCC12` (centres undefined) as the molecule, how does the Potency read?
Its Potency is “inactive”.

With `C=C1CN(Cc2ccc(C(=O)Nc3ccccc3N)cc2)C(=O)c2ccccc21` as the molecule, how does the Potency read?
The Potency was 1300 nM (active).

Which Potency does the source give for `CC[C@H](CO)Nc1nc(NCc2ccc(-c3ccccn3)cc2)c2ncn(C(C)C)c2n1` here?
The Potency was 231 nM (active).

With `Cc1cc(C)nc(NS(=O)(=O)c2ccc(NC(=S)NC(=O)COc3ccc(Br)cc3Cl)cc2)n1` as the molecule, how does the Potency read?
Its Potency is “inactive”.

Which Potency does the source give for `C=C1C(=O)O[C@@H]2/C=C(\C)C(=O)/C=C/[C@](C)(O)C[C@@H](OC(=O)C(C)C)[C@@H]12` here?
The Potency was 4530 nM (active).

For `OC[C@@]1(O)CO[C@@H](OC[C@H]2O[C@@H](Oc3c[nH]c4ccccc34)[C@H](O)[C@@H](O)[C@@H]2O)[C@@H]1O`, which Potency is on record?
The Potency was “inactive”.

With `CCC(=O)O[C@H]1C(C)(C)[C@H]([C@@H](O)C(=O)OC)[C@]2(C)C(=O)[C@@]1(O)[C@H]1O[C@]13C1CC(=O)O[C@@H](c4ccoc4)[C@]1(C)CCC32` (some centres undefined) as the molecule, how does the Potency read?
Its Potency is “inactive”.

Which Potency does the source give for `COc1ccc(/C=C/C(=O)O[C@@H]2[C@@H](O)[C@H](C)O[C@@H](O[C@H]3[C@@H]4C=CO[C@@H](O[C@H]5O[C@@H](CO)[C@H](O)[C@@H](O)[C@@H]5O)[C@@H]4[C@@]4(CO)O[C@@H]34)[C@@H]2OC(C)=O)cc1` here?
The Potency was “inactive”.

Which Potency does the source give for `COc1ccc(F)cc1-c1cc(NC(=O)[C@@H]2CCCNC2)ncc1Cl` here?
Its Potency is 326 nM (active).

For `C/C=C/c1ccc(O[C@@H]2O[C@H](CO)[C@@H](O)[C@H](O)[C@H]2O)c(OC)c1`, which Potency is on record?
Its Potency is “inactive”.

For `C/C1=C\CCC2=C[C@@H](OC2=O)c2c(C)coc2C1`, which Potency is on record?
The Potency was “inactive”.

With `COc1cc2c(cc1OC)[C@@H]1[C@H](O)[C@@H](OC)C=C3CCN(C2)[C@H]31` as the molecule, how does the Potency read?
Its Potency is 5700 nM (active).

Which Potency does the source give for `COC(=O)C1(C)CCC2(C(=O)O)CCC3(C)C(=CCC4C5(C)CC(O)C(OC6OCC(O)C(O)C6O)C(C)(CO)C5CCC43C)C2C1` (centres undefined) here?
Its Potency is “inactive”.

With `COc1c2ccoc2cc2oc(CO[C@@H]3O[C@H](CO)[C@@H](O)[C@H](O)[C@H]3O)cc(=O)c12` as the molecule, how does the Potency read?
Its Potency is “inactive”.

Which outcome does the source give for `CN=C(N)NCCCCC/C=C(/C)CC(C)C1OC(=O)C(C)C(O)/C=C/C(C)C(O)CC(O)C(C)C(O)CCC(C)C(O)CC2(O)OC(CC(OC(=O)CC(=O)O)CC(O)CC(O)C(C)C(O)/C(C)=C/CCC1C)CC(O)C2O` (centres undefined) here?
Its outcome is “inactive [at 9.29 µM]”.

With `Cc1ccc([N+](=O)[O-])cc1S(=O)(=O)N(C)/N=C/c1cnc2ccc(Br)cn12` as the molecule, how does the Potency read?
Its Potency is 231 nM (active).

With `CC1(C)CC2C(O)c3cocc3CC(C)(O)C2C1` (centres undefined) as the molecule, how does the Potency read?
Its Potency is “inactive”.

Which Potency does the source give for `CCC1C(=O)N(C)c2cnc(Nc3ccc(C(=O)NC4CCC(N5CCN(CC6CC6)CC5)CC4)cc3OC)nc2N1C(C)C` (centres undefined) here?
Its Potency is 291 nM (active).

For `FC(F)(F)c1ccc(Nc2nc(-c3c(C(F)(F)F)nc4ccccn34)cs2)cc1`, which Potency is on record?
Its Potency is 461 nM (active).

With `COc1cc(/C=C/CO)cc(OC)c1O[C@@H]1O[C@H](CO[C@@H]2O[C@H](CO)[C@@H](O)[C@H](O)[C@H]2O)[C@@H](O)[C@H](O)[C@H]1O` as the molecule, how does the Potency read?
Its Potency is “inactive”.

For `CC(C)C(CO)Nc1nc(Nc2ccc(C(=O)O)c(Cl)c2)c2ncn(C(C)C)c2n1` (centres undefined), which Potency is on record?
The Potency was “inactive”.

With `CC/C=C/CC1=C(CCCCC(CCC(=O)O)OC(C)=O)CCC1=O` (centres undefined) as the molecule, how does the Potency read?
The Potency was “inactive”.

With `Oc1ccc(CNc2ccccc2F)c2cccnc12` as the molecule, how does the Potency read?
Its Potency is 6510 nM (active).
